SMILES strings stand for the structures. Among all 52,000 compounds or so, about 1,700 (3.3%) were called active. No stated cut-off is given here; in the data, active means survival mostly below about 52% (no sharp cut-off); inactive means mostly above about 56%. The entries come from a sample that favours actives as a whole.

In this test the test system is Wild type. Description: growth inhibition of S. aureus wild type versus tarO mutant, primary screen, teichoic acid synthesis inhibitors, RN4220, OD600 (AID 463173). The following applies: S. aureus RN4220 wild type/DeltatarO growth, OD600, 18 h, active compounds read low, screened at 18.75 µg/mL (by protocol).
`O=C(NCc1cccc(Cl)c1)c1cnc(N2CCCCC2)c2ccccc12`: the survival was 89% (inactive).

Consider `CCC(C)Cn1c(COc2ccc(OC)cc2)nc2ccccc21` (centres undefined), for which the survival was -1% (active).

Turning to `COCCn1c(SCC(=O)Nc2cc(Cl)ccc2OC)nc2c([nH]c3ccccc32)c1=O`, the survival was 132% (inactive).

Turning to `COc1cc(C(=O)n2nc(C)c(Sc3ccc(Cl)cc3)c2C)cc(OC)c1OC`, the survival was 47% (inactive).

For `Cc1cc(C)cc(NC(=O)c2cc(S(=O)(=O)NCCC3=CCCCC3)ccc2F)c1`, the survival is 80% (inactive).

Take `Cc1ccc(COC(=O)c2[nH]c3c(c2C)C(=O)CC(c2ccc(Cl)cc2)C3)cc1` (centres undefined): the survival is 84% (inactive).

For `COc1cccc(Cc2nc3ccccc3nc2SCC(=O)Nc2cccc(C)c2)c1`, the survival is 128% (inactive).

As to `O=C(CSc1nc2c([nH]c3ccccc32)c(=O)n1-c1ccccc1)N1CCOCC1`, the survival is 75% (inactive).

As for `Cc1cc(C)c(NC(=O)Cn2nnc(-c3nc(-c4ccncc4)no3)c2N)c(C)c1`, the survival was 71% (inactive).

For the compound `CCN(C(=O)CSc1nc2ccccc2n1Cc1cc(C)ccc1C)c1ccccc1`, the survival was 72% (inactive).

With `COc1cc2ccccc2cc1C(=O)Nc1cccc(-c2nc3ccccc3o2)c1`, the survival is 1% (active).

Turning to `CC(Sc1nc(-c2ccccc2)c(C#N)c(=O)[nH]1)C(=O)Nc1ccc(F)cc1` (centres undefined), the survival is 91% (inactive).

With `CN1C(N)=NC(=O)C1(CO)CO`, the survival was 104% (inactive).

Take `Cc1ccc(CNC(=O)C2(c3cccs3)CCOCC2)cc1`: the survival is 69% (inactive).

For the compound `CCC1Oc2ccccc2N(CC(=O)NCc2ccc(C)cc2)C1=O` (centres undefined), the survival is 77% (inactive).

`COc1ccc(OC)c(NC(=O)CN2C(=O)CCc3cc(S(=O)(=O)N4CCCCC4)ccc32)c1`: the survival is 0% (active).

`COC(=O)c1ccccc1NC(=O)CSc1nc(-c2ccccc2)cc(C(F)(F)F)n1`: the survival was 19% (active).

With `Cc1ccc2c(c1)c1c3n2CCN(C(=O)c2ccc(C(F)(F)F)cc2)C3CCC1` (centres undefined), the survival is 49% (inactive).

Turning to `CCCCN(Cc1ccco1)C(=O)c1cc2c(s1)-c1c(C)cccc1OC2`, the survival was 13% (active).

Consider `COc1ccc(NC(=O)c2cc3c(C)nn(-c4ccccc4)c3s2)c(OC)c1`, for which the survival is 63% (inactive).

Take `Cc1cc(S(=O)(=O)Nc2ccc(O)c(Sc3nc4ccccc4s3)c2)ccc1Cl`: the survival was -2% (active).

Regarding `O=c1sc2ccccc2n1CCc1ccccc1`, the survival was 108% (inactive).

Take `CCC(=O)n1c2c(c3ccccc31)Nc1ccccc1N2`: the survival was 105% (inactive).

Consider `COc1ccc(C)cc1S(=O)(=O)Nc1cccc(-c2ccc(N3CCCC3)nn2)c1`, for which the survival was 77% (inactive).

As to `CCC(CC)C(=O)N1c2ccccc2C(C)(c2ccccc2)CC1(C)C` (centres undefined), the survival is -2% (active).

In the case of `Cc1ccc2nc(Cl)c3cc(C(=O)N4CCCCC4)sc3c2c1`, the survival is -2% (active).

As to `COc1cccc(C(=O)Nc2nc(-c3nnn(-c4cccc(Cl)c4C)c3C)ns2)c1`, the survival is -6% (active).

As for `O=C(c1noc2c1CCCCC2)N1CCN(c2ccc(Cl)cc2)CC1`, the survival was 73% (inactive).

As for `CCOC(=O)c1noc2ncn(CC(=O)Nc3ccccc3OC)c(=O)c12`, the survival is 133% (inactive).

Take `CC1CCN(S(=O)(=O)c2ccc3c(ccn3CC(=O)NCc3ccccc3F)c2)CC1`: the survival is 53% (inactive).

Turning to `COc1cccc(-n2c(SCC(=O)c3ccc(Cl)cc3)nc3c([nH]c4ccccc43)c2=O)c1`, the survival is 45% (inactive).

As to `Fc1ccc(-n2ncc3c(NC4CCCCCC4)ncnc32)cc1`, the survival was 76% (inactive).

On to `Cn1cnc2c(=O)oc3ccc(S(=O)(=O)N4CCN(c5ccccc5)CC4)cc3c21`, for which the survival was 87% (inactive).

Regarding `COc1cccc(NC(=O)CCc2nnc3n(Cc4ccccc4Cl)c(=O)c4ccccc4n23)c1`, the survival was 84% (inactive).

Turning to `Cc1onc(-c2c(Cl)cccc2Cl)c1C(=O)n1c(C)nc2ccccc21`, the survival was 105% (inactive).

As for `Cc1ccc2oc(=O)n(CCNC(=O)Nc3ccccc3C)c2c1`, the survival is 119% (inactive).

As for `CCOc1cc(C(=O)N(Cc2nc(-c3ccc(C)cc3)no2)C(C)C)cc(OCC)c1OCC`, the survival was 15% (active).

`Cc1cccc(-n2c(SCC(=O)Nc3ccccc3C)nc3c(oc4ccccc43)c2=O)c1`: the survival is 86% (inactive).

For `Clc1cccc(N2CCN(c3nc4ccccc4n4cnnc34)CC2)c1`, the survival is 70% (inactive).

As to `CCCCN(CCCC)C(=O)c1cc2c(=O)n3ccccc3nc2s1`, the survival was 61% (inactive).

Consider `COc1ccc2c(c1)c1c(c(=O)n(Cc3ccccc3)c(=O)n1Cc1ccc(C)cc1)n2C`, for which the survival was 87% (inactive).

For `Clc1ccc2nc(-c3ccc(Br)o3)c(Nc3ccc4c(c3)OCCO4)n2c1`, the survival is 93% (inactive).

Take `Cc1c(CC(=O)NCCc2ccccc2)c(=O)oc2c(C)c3occ(C(C)(C)C)c3cc12`: the survival was 84% (inactive).

Turning to `CCOC(=O)C1=C(CN2CCN(c3ccccc3)CC2)NC(=O)NC1c1ccc(C)cc1` (centres undefined), the survival was 127% (inactive).

On to `CCCCn1cc(S(=O)(=O)c2cc(C)ccc2C)c(=O)c2cc(F)c(F)cc21`, for which the survival was 83% (inactive).

Regarding `CCCN1C(C(=O)c2ccccc2)=C(OC(=O)C(C)(C)C)c2ccccc2S1(=O)=O`, the survival was 86% (inactive).

`Cc1cc2ccccc2n1-c1ccc(C(=O)N2CCC(C(=O)NCc3ccccc3Cl)CC2)s1`: the survival was 60% (inactive).

Consider `COc1cc(OC)c(NC(=O)CCCn2nc(C)c3c(C)n(-c4ccccc4)nc3c2=O)cc1Cl`, for which the survival is 0% (active).

Turning to `N#Cc1ccc(CSc2nnc(-c3ccc(Br)cc3)o2)cc1`, the survival is 74% (inactive).

For the compound `CCN(CC)C(=O)Cn1c(=O)n(-c2ccc(Cl)cc2)c(=O)c2c3c(sc21)CCC3`, the survival is 73% (inactive).

`O=C(C1CCC(Cn2c(=O)c3sccc3n(Cc3ccccc3)c2=O)CC1)N1CCOCC1` (centres undefined): the survival was 95% (inactive).

Take `CC(=O)c1cc2c(cc1N/C(=N/S(=O)(=O)c1ccc(C)cc1)c1ccc(Cl)cc1)OCO2`: the survival is 10% (active).

Take `COc1ccccc1C(=O)Nc1c(C(=O)N2CCN(c3ccc(F)cc3)CC2)oc2ccccc12`: the survival is -2% (active).

Take `O=C(NCc1ccco1)c1ccc(Cn2c(SCc3ccccc3F)nc3cccnc32)cc1`: the survival was 74% (inactive).

For `CC1CCc2c(sc(NC(=O)CCCOc3ccc(C(C)(C)C)cc3)c2C(N)=O)C1` (centres undefined), the survival is 79% (inactive).

For `Cc1cccc(CC(=O)NC2CC(=O)N(c3cccc(F)c3)C2)c1` (centres undefined), the survival is 60% (inactive).

With `COc1cc(NC(=O)c2sc3nc4n(c(=O)c3c2C)CCCCC4)cc(OC)c1OC`, the survival was 80% (inactive).

In the case of `Cc1ccc(-c2noc(-c3ccc(N4CCN(C)CC4)c([N+](=O)[O-])c3)n2)cc1`, the survival was 85% (inactive).

As for `COc1ccc(-c2nc3sc(CCNC(=O)C(=O)Nc4cc(C)cc(C)c4)c(C)n3n2)cc1`, the survival was 89% (inactive).

`Cn1c(-c2cccc(Br)c2)cnc1NCc1cccc(F)c1`: the survival is 27% (inactive).

For the compound `CCCCCCSc1nc(N)c2c3c(sc2n1)CCCC3C` (centres undefined), the survival was -2% (active).

For `COc1ccc(-c2noc(CCC(=O)N(C)c3ccccc3C)n2)cc1`, the survival was 71% (inactive).

For `O=c1[nH]c2cc3c(cc2cc1CN(CCN1CCOCC1)C(=S)Nc1ccccc1)OCCO3`, the survival was 109% (inactive).

In the case of `COc1ccc2c(c1)c1c(c(=O)n(Cc3ccccc3)c(=O)n1CC(=O)Nc1ccccc1F)n2C`, the survival is 129% (inactive).

For the compound `CN(C(=O)CSc1nc2ccccc2n1Cc1cccc(C(F)(F)F)c1)c1ccccc1`, the survival is 87% (inactive).

Turning to `CCc1nc2c(cnn2-c2ccccc2)c(=O)n1-c1ccc(Br)cc1`, the survival was 108% (inactive).

Consider `COc1ccc(-c2nc(CSCC(=O)N3CCN(c4ccccc4F)CC3)c(C)o2)cc1`, for which the survival is 24% (inactive).

`COc1ccc(C(=O)Nc2ccccc2-c2nc3ccccc3s2)cc1OC`: the survival was -6% (active).

Take `CCOc1ccc(N2CC(c3nc4ccccc4n3CCOc3ccc(CC)cc3)CC2=O)cc1` (centres undefined): the survival was 79% (inactive).

As for `CCc1ccc(NC(=O)C(=O)NCC(c2cccnc2)N2CCN(C)CC2)cc1` (centres undefined), the survival was 111% (inactive).

With `O=C(Cc1ccc(F)cc1)NCCc1csc(-c2cccc(F)c2)n1`, the survival was 69% (inactive).

For `CC(C)c1ccc(-c2nnn(CC(N)=O)n2)cc1`, the survival is 115% (inactive).

Regarding `CCCCNC(=O)CSc1nc2ccccc2nc1Cc1ccc(Cl)cc1`, the survival is 146% (inactive).

As for `O=C(Nc1ccc2nc(SCC(=O)N3CCOCC3)sc2c1)c1ccc(F)cc1`, the survival is 92% (inactive).

`COc1cc(Cl)c(C)cc1Nc1nc2ccccc2n2cnnc12`: the survival was 127% (inactive).

With `O=C(CC(c1ccccc1)c1cc(Br)ccc1O)NCC1(c2ccccc2)CCCC1` (centres undefined), the survival is 63% (inactive).

Turning to `Cc1ccccc1C(=O)Nc1ccc(OCc2cc(=O)n3cccc(C)c3n2)cc1`, the survival is 72% (inactive).

As to `Cc1cccc(N2CCN(S(=O)(=O)c3ccc(F)c(C(=O)Nc4ccc(C(C)C)cc4)c3)CC2)c1C`, the survival was 75% (inactive).

In the case of `CC(C)(C)C1CCc2c(sc(NC(=O)c3ccccc3F)c2C(=O)N2CCCCC2)C1` (centres undefined), the survival is -3% (active).

As to `Cc1c(C(=O)Nc2cccc(C(F)(F)F)c2)sc2nc[nH]c(=O)c12`, the survival is 73% (inactive).

For `COc1cccc(C2=CC(c3cc(Br)ccc3F)n3nnnc3N2)c1` (centres undefined), the survival is -4% (active).

On to `Cc1ccc(-c2noc(CN(C(=O)COc3cc(C)cc(C)c3C)C(C)C)n2)cc1`, for which the survival was 1% (active).

As to `CCOC(=O)c1[nH]c(C)c(CCC(=O)Nc2ccccc2OCC)c1C`, the survival is 84% (inactive).

On to `COc1ccc(CNC(=O)c2cc3oc4ccccc4c3n2C)cc1OC`, for which the survival was 64% (inactive).

For `CN(c1ncnc2onc(-c3cccc(Cl)c3)c12)C1CCCCC1`, the survival is -1% (active).

As to `Cc1cccc(-c2nc(SCC(=O)NCC3CCCO3)c3c(=O)n(C)c(=O)n(C)c3n2)c1` (centres undefined), the survival is 128% (inactive).

Consider `COC(=O)c1c(NC(=O)c2cc3nc(-c4ccc(Br)cc4)cc(C(F)(F)F)n3n2)sc2c1CCCC2`, for which the survival was 82% (inactive).

Turning to `CCc1cccc(C)c1NC(=O)c1cc(S(=O)(=O)N2CCN(c3ccccc3)CC2)ccc1F`, the survival was 73% (inactive).

Take `Cc1ccc(NC(=O)CN2CCCN(Cc3cc(C)ccc3C)S2(=O)=O)c(Cl)c1`: the survival is 55% (inactive).

For `CSc1nnc(-c2cc3ccccc3cc2O)n1C`, the survival was 111% (inactive).

Regarding `Cc1ccc(NC(=O)Cn2c(=O)n(CCCCC(=O)NCc3ccccc3Cl)c(=O)c3ccccc32)cc1C`, the survival was 74% (inactive).

As for `CCC(C)NC(=O)c1cccc(NC(=O)c2nsc3ccccc23)c1` (centres undefined), the survival was 76% (inactive).

Regarding `N#Cc1ccc(OC(=O)c2cc(-c3ccc4c(c3)OCCO4)on2)cc1`, the survival is 117% (inactive).

As for `Cc1ccc(-c2nc3c(c(SCc4ccc(Br)cc4)n2)Cc2c(CO)cnc(C)c2O3)cc1`, the survival is 81% (inactive).

Regarding `CCOc1ccc(NC(=O)Cn2c(=O)n(Cc3ccccc3)c(=O)c3sc4ccccc4c32)cc1`, the survival is 78% (inactive).

With `CCN1CCN(c2c(S(=O)(=O)c3ccccc3)cnc3ccc(Cl)cc23)CC1`, the survival was 119% (inactive).

Turning to `O=C(CSc1nc(-c2cccs2)nc2cc(=O)[nH]n12)Nc1cccc(C(F)(F)F)c1`, the survival was 128% (inactive).

For `Cc1cc(C)cc(-n2c(SCC(=O)N3CCCC3)nc3c([nH]c4ccccc43)c2=O)c1`, the survival was 69% (inactive).

Turning to `CC1CC(C)CN(C(=O)c2ccc(Cl)cc2)C1` (centres undefined), the survival is 117% (inactive).

The record behind these values is PubChem BioAssay AID463173 (ICCB-Longwood Screening Facility, Harvard Medical School, 2010).
